The test system of the assay is MIWI (PIWIL1) piRISC loaded with L1MC piRNA (30 nt). The assay is described as follows: pre-steady-state target cleavage rate (min^-1); MIWI and MILI are mouse PIWI proteins and EfPiwi is from a freshwater sponge; tags in brackets are library labels; higher = faster piRNA-guided slicing of the target. As to conditions: guide: L1MC piRNA 5'p-UAACUAAAUACUAUGCAAGCUGUAGGUCCU
On the procedure: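 Cleave-'n-Seq: a library of target RNAs (target site embedded in constant flanks, ACAGCATTCCGCGTTAGTGATATCCG... 5' flank; DNA-blocked outside the site) at 0.1 nM was incubated with 1 nM active mouse MILI or MIWI piRISC (synthetic 5'-monophosphorylated piRNA guide) with or without 500 nM mouse GTSF1 at 33 °C for 1 min to 16 h. Uncleaved targets were sequenced and normalised to non-target controls, and the pooled three trials were fitted to a burst-and-steady-state model to give the pre-steady-state cleavage rate (min^-1; k3 is constrained to at most 1e-4). Sequence is the target site only; target names encode pairing extent (gX:gY) and contiguous / 1-mismatch / 2-mismatch / bulge geometry. Fits with R² ≤ 0 are excluded.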

Where [1] appears, read: auxiliary factor: 500 nM mouse GTSF1.
The mark [2] stands for this setting: auxiliary factor: none (no GTSF1).

± gives the standard deviation. Whole data set: some 8,200 sequences, median “pre-steady-state target cleavage rate” near 0.024, cut for the highest 2% near 1.3. This excerpt belongs to a sample that is enriched for the highest values.

In the case of UCCUGGAUCCGCUUGCAUAGUAUUUAGUUA, the “pre-steady-state target cleavage rate” value turned out to be 0.927 ± 0.053 under setting [1] and 0.031 ± 0.0075 under setting [2].
On the same counts, the results for AGGACCUACACGCUUGCAUAGUAUUUAGUUA are 1.1 ± 0.065 and 0.0703 ± 0.01.
The like results for UCCACCUACAGCUUGCUUAGUAUUAAGUUA were, in that order, 0.31 ± 0.03 and 0.00763 ± 0.0016.
As to UCCACCUACUGCUUGCAUACUAUUUAGUUA, the “pre-steady-state target cleavage rate” value under setting [1] amounted to 0.297 ± 0.026 and the “pre-steady-state target cleavage rate” value under setting [2] was determined as 0.0231 ± 0.0039.
On the same counts, the results for UCCUGGAAACAGCUUGCAUAGUAUUUAGUUA are 1.34 ± 0.051 and 0.0675 ± 0.012.
On the same counts, the results for UCCUGGUUCAGCUUGCAUAGUAUUUACUUA are 0.18 ± 0.041 and 0.0237 ± 0.0048.
The like results for AGGCCUACAGCUUGCAUAGUAUUUAGUUA were, in that order, 1.41 ± 0.075 and 0.107 ± 0.019.
Consider AGCACCUACAGCUUGCAUACUAUUUAGUUA, for which the “pre-steady-state target cleavage rate” value runs as follows: under setting [1], 0.471 ± 0.099; under setting [2], 0.00711 ± 0.0024.
On to UCGACCUACAGCUUGCAUAGUAAUUAGUUA, for which the “pre-steady-state target cleavage rate” value was determined as 1.08 ± 0.049 under setting [1] and 0.0469 ± 0.012 under setting [2].
Consider UCCUCGUACAGCUUGCAAAGUAUUUAGUUA, for which the “pre-steady-state target cleavage rate” value is, setting by setting: under setting [1], 1.32 ± 0.048; under setting [2], 0.0595 ± 0.012.
On the same counts, the results for UGGACCUACAGCUUGCAUAGUAUUAAGUUA are 0.719 ± 0.06 and 0.0363 ± 0.006.
The like results for UCGACCUAACAGCUUGCAUAGUAUUUAGUUA were, in that order, 1.15 ± 0.069 and 0.0849 ± 0.017.
Turning to UCCUGCUACAGGUUGCAUAGUAUUUACAAA, the “pre-steady-state target cleavage rate” value under setting [1] came to 0.117 ± 0.028.
Consider AGGACCUACAGCUUGCAUAGUAUUUAGUA, for which the “pre-steady-state target cleavage rate” value under setting [1] stood at 0.795 ± 0.042 and the “pre-steady-state target cleavage rate” value under setting [2] worked out at 0.0502 ± 0.014.
For UCCUGGAUGUCGAACGUAUGAUUUUAGUUA, under setting [1], the “pre-steady-state target cleavage rate” value is less than 0.0001.
Take UCCACCUCACAGCUUGCAUAGUAUUUAGUUA: the “pre-steady-state target cleavage rate” value came out at 1.06 ± 0.051 under setting [1] and 0.0701 ± 0.012 under setting [2].
On the same counts, the results for UCGAGCUACAGCUUGCUUAGUAUUUAGUUA are 1.19 ± 0.053 and 0.0376 ± 0.0079.
The like results for ACGACCUACAGCUUGCAUAGUAUUUUCAAA were, in that order, 0.618 ± 0.067 and 0.00505 ± 0.004.
AGGACCUACAGCUUAGCAUAGUAUUUAGUUA: the “pre-steady-state target cleavage rate” value turned out to be 1.37 ± 0.052 under setting [1] and 0.0387 ± 0.011 under setting [2].
On the same counts, the results for UGCACCUACAGCUUGCAUAGUAUUUAGUUA are 1.22 ± 0.11 and 0.0865 ± 0.017.
For AGGACCUACAGCUUGGUUAGUAUUUACAAA, the “pre-steady-state target cleavage rate” value under setting [1] stood at 0.0786 ± 0.021.
The same measure, in the same setting: the figure for UCGACCUACAGCUUGCUAGUAUUUAGUUA is 0.219 ± 0.061.
With UGGACCAUGAGCUUGCAUAGUAUUUAGUAA, the “pre-steady-state target cleavage rate” value runs as follows: under setting [1], 0.675 ± 0.045; under setting [2], 0.0285 ± 0.0075.
With UCGUCCUACAGCAUGCAUAGUAUUUAGUUA, the “pre-steady-state target cleavage rate” value is, setting by setting: under setting [1], 1.26 ± 0.047; under setting [2], 0.0282 ± 0.0049.
The like results for AGGACCUACAGCUUGCUAGUAUUUAGUUA were, in that order, 0.179 ± 0.041 and 0.00501 ± 0.0024.
The like results for UCCUGGUACAGGCUUGCAUAGUAUUUAGUUA were, in that order, 0.498 ± 0.059 and 0.0384 ± 0.0089.
With UCCUGUUACAGCUUGCAUAGUAUUUAGUUA, the “pre-steady-state target cleavage rate” value worked out at 1.28 ± 0.058 under setting [1] and 0.0747 ± 0.013 under setting [2].
On the same counts, the results for UCGACCUCAGCUUGCAUAGUAUUUAGUUA are 1.38 ± 0.056 and 0.064 ± 0.013.
The like results for “AGGACCUACAGCUUGCAUAGUAUUUAGUUG [g2:g30:cont:t1G]” were, in that order, 0.455 ± 0.046 and 0.0773 ± 0.018.
The like results for UCCACGUUCAGCUUGCAUAGUAUUUAGUUA were, in that order, 1.42 ± 0.057 and 0.0658 ± 0.011.
On to UGGACCUCACAGCUUGCAUAGUAUUUAGUUA, for which the “pre-steady-state target cleavage rate” value reads like this: under setting [1], 1.46 ± 0.084; under setting [2], 0.0711 ± 0.014.
The like results for AGGACCUACAGCUUGGAUAGUAUAUAGUUA were, in that order, 0.736 ± 0.053 and 0.0336 ± 0.0076.
On the same counts, the results for UCCACCUACAGCGUUGCAUAGUAUUUAGUUA are 1.03 ± 0.13 and 0.0279 ± 0.005.
On to UGGACCUACAGCUUGGAUAGUAUUUAGUAA, for which the “pre-steady-state target cleavage rate” value came to 0.851 ± 0.062 under setting [1] and 0.0355 ± 0.006 under setting [2].
On the same counts, the results for UCCUGCAUGAGCUUGCAUAGUAUUUAGUUA are 0.92 ± 0.051 and 0.0506 ± 0.01.
With UCCACCUACAGCAAGCAUAGUAUUUAGAAA, under setting [1], the “pre-steady-state target cleavage rate” value came out at 0.243 ± 0.035.
In the case of UCCUGGAUGUGCUUGCAUUGUAUUUAGAUA, the “pre-steady-state target cleavage rate” value is 0.0181 ± 0.0038 under setting [1] and 0.0063 ± 0.0025 under setting [2].
On the same counts, the results for ACGACCUACAGCUUGCAUAGUAUUUAGAUA are 0.62 ± 0.044 and 0.0521 ± 0.011.
The like results for UGGACCUACUGCUUGCUUAGUAUUUAGUUA were, in that order, 1.4 ± 0.081 and 0.0402 ± 0.0083.
For the sequence UCCUGGAUGUCCUUGGAUAGUAUUUUGUUA, the “pre-steady-state target cleavage rate” value under setting [1] is 0.0668 ± 0.017.

Source of the values: the supplement of paper PMC10338343.
